Article PMC4552634, “A New Set of Chemical Starting Points with Plasmodium falciparum Transmission-Blocking Potential for Antimalarial Drug Discovery” (PLoS ONE, 2015)
Out of some 13,000 compounds screened, about 3,200 (25%) showed an effect of 50% or more. The list shows a part of the results.

These molecules were tested on P. falciparum stage V gametocytes. Conditions: 48 h, 5 µM; inhibitor.
Set-up: BacTiter-Glo ATP luminescence viability of purified stage V gametocytes in 384-well plates, per cent inhibition versus DMSO

Row | SMILES | % Inhibition
1 | CN(C)Cc1ccc(-c2cccc(NC(=O)c3ccc(Cl)cc3)c2)cc1 [TCMDC-132632] | 4.982%
2 | COc1ccc(C(=O)N2CCC(C(=O)NC(C)c3ccc(-n4ccnc4)cc3)CC2)c2ccccc12 (stereo not drawn) [TCMDC-124603] | -15.82%
3 | Cn1cncc1C(=O)Nc1cccc(-c2ccc(-c3nc4ccc(C(F)(F)F)cc4[nH]3)cc2)c1 [TCMDC-137064] | -23.15%
4 | COc1ccc2nc3cc(Cl)ccc3c(Nc3ccc(Sc4ccc(Nc5c6ccc(Cl)cc6nc6ccc(OC)cc56)cc4)cc3)c2c1.Cl [TCMDC-137673] | -84.83%
5 | O=C(NC1CCC(CN2CCC(c3c[nH]c4ccccc34)CC2)CC1)NC12CC3CC(CC(C3)C1)C2 (stereo not drawn) [TCMDC-140204] | 96.25%
6 | O=C(N[C@@H](CC1CCCCC1)C(=O)NC1CCCc2ccccc21)c1ccc(O)c(-c2cccc(C(F)(F)F)c2)c1 (stereo partly drawn) [TCMDC-140821] | 14.55%
7 | CN(/N=C/C=C/c1ccc(Cl)cc1)c1nc(NCCc2ccc(O)cc2)nc(N2CCNCC2)n1 [TCMDC-138546] | 80.85%
8 | COc1ccc2nc(C)cc(NN=Cc3ccccc3F)c2c1 [TCMDC-142083] | 38.04%
9 | CCN(CC)CCN(Cc1ccc(-c2ccc(C(F)(F)F)cc2)cc1)C(=O)Cn1c(SCc2ccc(F)c(F)c2F)nc(=O)c2c1CCC2 [TCMDC-141063] | 82.6%
10 | COc1ccc2nccc([C@@H](O)CN3CCC(NCc4[nH]c5ccccc5c4F)CC3)c2c1 [TCMDC-141052] | 4.499%
11 | CS(=O)(=O)Nc1ccc2[nH]cc(C3CCN(CC4CCC(NC(=O)/C=C/c5ccccc5Cl)CC4)CC3)c2c1 (stereo not drawn) [TCMDC-139887] | 39.39%
12 | FC(F)(F)c1ccc2nccc(NN=Cc3ccccc3)c2c1 [TCMDC-142024] | -3.615%
13 | CCCN1CCN(CCNC(=O)c2cccc(Nc3nccc(Nc4ccc(Oc5ccccc5)cc4)n3)c2)CC1 [TCMDC-138606] | -54.96%
14 | NC(N)=Nc1cccc(NC(=O)Nc2cccc(N=C(N)N)c2)c1 [TCMDC-137209] | -4.06%
15 | CNCCNCc1ccc(-c2ccc(-c3nc4ccc(C(F)(F)F)cc4[nH]3)cc2)cc1 [TCMDC-132833] | 32.25%
16 | Cc1nc2nc(N)nc(N)c2c(C)c1Cc1cccs1 [TCMDC-137642] | -3.344%
17 | CCN(C(=O)c1ccc(NC(=O)c2cccs2)cc1)c1nc2c(C)cccc2s1 [TCMDC-125338] | 37.84%
18 | Cc1cccc(NC(=O)Nc2ccc(I)c(OCCN(C)C)c2)c1C [TCMDC-139124] | -5.088%
19 | CCOC(=O)/C(=N\OC(C(=O)OC(C)(C)C)c1ccccc1)c1csc(NC(c2ccccc2)(c2ccccc2)c2ccccc2)n1 (stereo not drawn) [TCMDC-131980] | 21.22%
20 | OC(CNc1ccnc(Nc2cccc(Cl)c2)n1)c1cccc(F)c1 (stereo not drawn) [TCMDC-136573] | -70.46%
21 | COc1cc2nc(N3CCC(CNC(=O)c4ccc(-c5cccc(C#N)c5)cc4)CC3)nc(N)c2cc1OC [TCMDC-138730] | 76.59%
22 | O=S(=O)(NCCN1CCCC1)c1cccc(-c2ccc(CNCc3ccsc3)cc2)c1 [TCMDC-132290] | 92.71%
23 | O=C(Nc1ccc(Cl)cc1)Nc1ccc(OCC(O)CN2CCCCC2)cc1 (stereo not drawn) [TCMDC-123519] | 4.072%
24 | CCc1c(C(=O)NC2CCC(N3CCC(c4ccccc4C)CC3)CC2)[nH]c2ccc(OC)cc12 (stereo not drawn) [TCMDC-133531] | -38.07%

Row | SMILES | % Inhibition
25 | COc1ccc(-c2cc(C(=O)N3CCc4ccccc43)c3ccccc3n2)cc1OC [TCMDC-123715] | -27.24%
26 | CCCCCCCN(Cc1ccc(OC(C)(C)C(=O)OCC)cc1)C(=O)Nc1ccc(Cl)cc1OCC [TCMDC-131919] | 74.71%
27 | Cc1nc(-c2nc(NCCc3cnccn3)ncc2-c2ccsc2)sc1C [TCMDC-125363] | 69.56%
28 | CCCCCOc1ccc(C(O)C(CN2CCCCC2)c2ccccc2)cc1 (stereo not drawn) [TCMDC-124165] | 1.137%
29 | CC(C)C[C@H](NC(=O)[C@H](Cc1ccccc1)NC(=O)CCN1C(=O)COc2ccc(C(=O)O)cc21)C(=O)NC(CC1CCCCC1)C(O)CC(=O)NCCCn1ccnc1 (stereo partly drawn) [TCMDC-131640] | 6.577%
30 | CC(CNC(=N)c1cccc(C(=N)NCC(C)Oc2cccc(C3CCCCC3)c2)n1)Oc1cccc(C2CCCCC2)c1.Cl (stereo not drawn) [TCMDC-137455] | 116.2%
31 | Cc1c(CCc2cccc(F)c2F)[nH]c2ccccc2c1=O [TCMDC-141293] | 23.35%
32 | O=C(/C=C/c1cccc2c1OCO2)Nc1ccnc2ccncc12 [TCMDC-139845] | -12.08%
33 | COc1ccc2nccc(N3CCCN(CCNS(=O)(=O)c4ccc5c(c4)NC(=O)CS5)CC3)c2n1 [TCMDC-134651] | 20.86%
34 | c1ccc(COc2ccc(C3CCCCC3)cc2)nc1 [TCMDC-131330] | 8.048%
35 | COc1ccc(CN2CCC(CNCCc3ccccc3Oc3ccccc3)CC2)cc1 [TCMDC-141350] | 98.78%
36 | Cc1cc(F)ccc1-c1nc(NCC(O)CNCCc2ccccc2)nc2c1ccc(=O)n2-c1c(F)cccc1F (stereo not drawn) [TCMDC-141784] | 98.89%
37 | COC(=O)c1ccc2nc(-c3ccc(/C=C/C(=O)NCc4ccc(Cl)c(Cl)c4)cc3)[nH]c2c1 [TCMDC-140447] | 71.15%
38 | NC(=O)c1ccc(NCC(=O)Nc2cccc(-c3cccc(-c4nc5ccc(C(F)(F)F)cc5[nH]4)c3)c2)cc1 [TCMDC-132164] | -17.45%
39 | O=[N+]([O-])c1ccc(Nc2nc(NCc3ccccc3)nc(N/N=C/c3ccccc3[N+](=O)[O-])n2)cc1 [TCMDC-124208] | 9.563%
40 | CC(NC(=O)c1ccc(O)c(-c2ccc(Cl)c(Cl)c2)c1)C(=O)NCCN1CCCCC1 (stereo not drawn) [TCMDC-140857] | 27.12%
41 | NS(=O)(=O)Cc1cccc(-c2ccnc3ccc(-c4cccc(S(N)(=O)=O)c4)cc23)c1 [TCMDC-134159] | 58.63%
42 | O=C(Nc1cccc(CN2CCCN(Cc3ccc(O)cc3)CC2)c1)c1cccc(C(F)(F)F)c1 [TCMDC-141836] | -28.76%
43 | CCOc1ccccc1C1CCN(CCCCNC(=O)c2ccc(NC(=O)c3ccc(Cl)cc3)cc2)CC1 [TCMDC-138369] | -17.64%
44 | O=c1cc(NCCCNCc2cc3ccc(Br)cc3s2)[nH]c2ccccc12 [TCMDC-140332] | -45.39%
45 | Fc1ccc2[nH]c(-c3cccc(-c4ccc(CNCc5cnn(-c6ccccc6)n5)cc4)c3)nc2c1.O=C(O)C(F)(F)F [TCMDC-132973] | -12.58%
46 | COc1cccc(CN2CCC(CCOC(c3ccccc3)c3ccc(Cl)cc3)CC2)c1O (stereo not drawn) [TCMDC-136040] | -76.2%
47 | Clc1nc(Cl)c2c(ccn2Cc2ccccc2)n1 [TCMDC-137801] | 10.13%
48 | COc1cc2nc(N3CCC(CNC(=O)c4ccc(OC(F)(F)F)cc4)CC3)nc(N)c2cc1OC.O=C(O)C(F)(F)F [TCMDC-138211] | -26.96%

Row | SMILES | % Inhibition
49 | Cc1cccc(C(=O)Nc2ccnc(N3CCC(N(C)Cc4ccccc4)CC3)c2)c1 [TCMDC-135001] | -20.99%
50 | O=c1ccc2ccc(F)c3c2n1CC3CN1CCC(NCc2cccc(-c3ccccc3F)c2)CC1 (stereo not drawn) [TCMDC-134405] | -31.68%
51 | O=C(NC1CCN(CC2(c3ccccc3F)CCCC2)CC1)c1ccn[nH]1 [TCMDC-124837] | 65.27%
52 | C=Cc1ccc(-c2c(C)[nH]c(C)c(Br)c2=O)cc1 [TCMDC-135433] | 58.24%
53 | Cc1ccccc1N1CCN(c2ccc(C(=O)Nc3ccccc3)cc2)CC1 [TCMDC-134565] | 28.84%
54 | CC(C)CNCc1ccc(-c2ccc(CN(C(=O)Nc3ccccc3)C3CCN(Cc4ccccc4)CC3)cc2)cc1 [TCMDC-140598] | 108.5%
55 | COc1ccc(C(=O)N2CCC3(CC2)C(=O)N(CC(=O)NCC2CCCCC2)CN3c2ccccc2)c(OC)c1 [TCMDC-125170] | -47.66%
56 | O=C(N[C@H]1CCN(Cc2ccc(OCCCN3CCCCC3)cc2)C1)c1ccc(Oc2ccccc2)cc1 [TCMDC-141773] | 88.22%
57 | O=C(Nc1ccc(C(F)(F)F)cc1)c1ccc(NCCCN2CCCCCC2)c([N+](=O)[O-])c1 [TCMDC-125681] | 11.61%
58 | Cc1cc(C2CCN(CCCCNC(=O)c3ccc(-c4ccc(C#N)cc4)cc3)CC2)c(C)cc1OCCO [TCMDC-138827] | -59.1%
59 | O=C(/C=C/c1ccc(Cl)c(Cl)c1)NCCCCCN1CCC(NC(=O)c2cccc(Cl)c2)CC1 [TCMDC-135868] | 49.83%
60 | CN(C)CCN(C)C(=O)c1cc(-c2ccncc2)c(-c2ccc(Cl)c(O)c2)o1 [TCMDC-141393] | -25.23%
61 | O=c1ccc2ccc(F)c3c2n1CC3CN1CCC(NCc2ccc(-c3cccc(Cl)c3)nc2)CC1 (stereo not drawn) [TCMDC-134409] | -72.08%
62 | COc1ccc2nccc([C@@H](O)CN3CCC(NCC(=O)Nc4cc(F)cc(F)c4)CC3)c2n1 [TCMDC-140675] | -19.08%
63 | CC(C)CNCc1ccc(-c2ccc(CN(C(=O)NC3CCCCC3)C3CCN(Cc4ccccc4)CC3)cc2)cc1 [TCMDC-140635] | 103.7%
64 | FC(F)(F)c1ccc(N2CCCN(Cc3cccc(-c4ccccc4CNCc4ccc5c(c4)OCO5)c3)CC2)nc1 [TCMDC-140216] | -3.324%
65 | Cl.OCCNc1nc(Nc2ccc(Cl)cc2)nc2ccccc12 [TCMDC-125389] | 1.912%
66 | CCSc1nnc(C2CCCN(CC(=O)Nc3cc(C(F)(F)F)ccc3Cl)C2)n1CC (stereo not drawn) [TCMDC-123540] | 7.83%
67 | O=C(NCCc1cccc(Cl)c1Cl)c1ccc(N2CCN(c3ccncc3)CC2)nc1 [TCMDC-134587] | 10.14%
68 | Cc1cc(N[C@@H](Cc2ccccc2)C(=O)NC2CCCC2)nc(NCCOc2ccccc2)n1 [TCMDC-134755] | 31.62%
69 | Oc1ccc2ccccc2c1CNCC1CCCCC1 [TCMDC-137608] | 2.485%
70 | COc1ccc2nccc([C@@H](O)CN3CCC(NC(=O)C(c4cc5ccccc5o4)N4CCC(Cc5ccccc5)CC4)CC3)c2c1 (stereo partly drawn) [TCMDC-140997] | 26.99%
71 | Cc1cc(OCC2CCN(c3ccc(C(=O)NC4CC4)cn3)CC2)ccc1F [TCMDC-134031] | 14.38%
72 | O=C(Nc1cccc(N2CCC(NCCCc3ccncc3)CC2)c1)c1cccc(C(F)(F)F)c1 [TCMDC-124659] | 7.336%
